Reference: PubChem BioAssay (NCATS)
Results filed as inconclusive are left out. The source made the active and inactive calls. Calls follow the shape of the dose curve; as a rule, active = well fitted inhibition curve with a large enough effect; inconclusive = small, poorly fitted or top-dose-only effect; inactive = flat fitted curve, though single readings scatter.

Each molecule was assayed against Dual specificity protein kinase CLK4 (Homo sapiens) (UniProt Q9HAZ1) (assay: qHTS Assay for Inhibitors of CDC-like Kinase 4 (ADP-FP Assay) (AID 1795; also: nearly all actives have a fitted effect of over 60% in size)). Details: Transcreener ADP fluorescence polarization; series mostly up to 50 µM.
Protocol: NIH Molecular Libraries Probe Production Centers Network [MLPCN] NIH Chemical Genomics Center [NCGC] MLPCN Grant: 1R03MH084827-01 Assay Submitter (PI): Tom Misteli NCGC Assay Overview: Clk4 (Invitrogen cat # PV3839) was assayed using ATP and the RS repeat peptide (AnaSpec cat # 61722) as substrates using Transcreener (trade mark), a competitive fluorescence polarization (FP) assay. For the present assay, we used the Orange TranscreenerTM ADP2 (BellBrooks Labs, Madison, Wis) detection system to monitor ADP production in the kinase reaction. […] This allows the ADP tracer to freely rotate leading to a decrease in the observed FP value. The amount of ADP produced can then be calculated using a calibration curve. The positive control for the assay was TG003 (Sigma-Aldrich, cat # 300801-52-9) which is a Clk4 inhibitor [2].
NCGC Assay Protocol Summary: Two uL/well of substrate-buffer solution (100 uM RS peptide, 1 uM ATP, 25 mM Tris pH7.5, 10 mM MgCl2, 0.5 mM EGTA, 2.5 mM DTT, 0.01% Triton X-100 final concentration) was dispensed into 1,536-well assay plates (Greiner, solid black medium-binding plates) with Aurora Discovery BioRAPTR Flying Reagent Dispenser (FRD; Beckton-Dickenson). Using a Kalypsys pin tool equipped with a 1,536-pin tool, 23 nL of compound solution was transferred to the assay plate. Two uL/well Clk4-buffer solution (6.25 nM Clk4, 25 mM Tris pH 7.5, 10 mM MgCl2, 0.5 mM EGTA, 2.5 mM DTT, 0.01% Triton X-100, final concentration) was then added using the FRD yielding a total kinase reaction volume of 4 uL/ well. Then 4 uL/well of detection mixture (4 nM orange fluorescent tracer, 1 ug/mL ADP antibody, final concentration) was then added after an hour and the polarization signal was measured using the EnVision plate reader (PerkinElmer, Waltham, MA) after 30 min of room temperature incubation using the following filters and program settings: BODIPY TMR FP dual Enh mirror (barcode 682); BODIPY-TMR 531 (barcode 105) excitation; BODIPY-TMR FP P/S polarized 595 nm filters (barcodes 210 and 211, respectively); 100% light; 150 flashes; 1.35 G-factor; Detector gains were 685 for the 1st detector; 630 for the 2nd detector.
Potency is read from the fitted curve at half-maximal effect.

Sequence of Dual specificity protein kinase CLK4 (Homo sapiens) (Q9HAZ1 whole entry, looked up): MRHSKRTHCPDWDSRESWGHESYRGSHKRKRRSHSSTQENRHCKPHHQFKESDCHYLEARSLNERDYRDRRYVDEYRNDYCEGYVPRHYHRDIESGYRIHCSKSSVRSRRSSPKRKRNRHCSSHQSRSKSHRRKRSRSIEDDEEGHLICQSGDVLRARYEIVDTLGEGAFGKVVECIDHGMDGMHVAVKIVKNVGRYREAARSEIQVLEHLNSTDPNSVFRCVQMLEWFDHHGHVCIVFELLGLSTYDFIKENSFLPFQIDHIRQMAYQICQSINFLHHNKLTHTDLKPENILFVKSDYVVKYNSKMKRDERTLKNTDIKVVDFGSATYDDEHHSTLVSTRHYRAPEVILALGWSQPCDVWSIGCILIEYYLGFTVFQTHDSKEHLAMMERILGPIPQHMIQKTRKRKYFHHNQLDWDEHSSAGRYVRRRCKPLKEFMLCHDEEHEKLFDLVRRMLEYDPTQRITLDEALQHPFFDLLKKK

Potency, active:
CNc1ncnc2ccc(-c3cccc(OC)c3)cc12 0.282 µM
COc1ccc(CNc2ncnc3ccc(-c4ccoc4)cc23)c(OC)c1 0.282 µM
CC(=O)NCCNc1ncnc2ccc(-c3ccccc3C)cc12 12.6 µM
COc1ccc2[nH]cc(CCNc3cc(-c4ccccc4Cl)ncn3)c2c1 12.6 µM
COc1ccccc1CNc1cc(-c2ccc(C(=O)N(C)C)cc2)ncn1 11.2 µM
COc1cccc(-c2ccc3ncnc(NCCc4c[nH]c5ccc(OC)cc45)c3c2)c1 0.631 µM
c1cncc(-c2ccc3ncnc(NC4CCNCC4)c3c2)c1 12.6 µM
CN1CCN(c2ncnc3ccc(-c4cccc(NS(C)(=O)=O)c4)cc23)CC1 10 µM

Potency, inactive:
CN(C)c1ncc2nc(-c3ccccc3)c(=O)n(CCC#N)c2n1
Cc1ccccc1-c1nccc(NCc2cccnc2)n1
CCNc1ncc2nc(-c3cccs3)c(=O)n(Cc3cccc(OC)c3)c2n1
CCNc1ncc2nc(-c3cn(C)c4ccccc34)c(=O)n(C[C@H]3CCCO3)c2n1
CN(C)c1ncnc2ccc(-c3cccc(C#N)c3)cc12
CN(C)C(=O)c1ccc(-c2nccc(-n3ccnc3)n2)cc1
CN1CCN(c2ncc3nc(-c4cn(C)c5ccccc45)c(=O)n(Cc4cccs4)c3n2)CC1
COc1ccccc1CNc1nc(-c2cccc(C#N)c2)nc2ccccc12
O=c1c(-c2cc(F)cc(F)c2)nc2cnc(N3CCOCC3)nc2n1CCc1ccccc1
COc1ccc(-n2c(=O)c(CCc3ccccc3)nc3cnc(N4CCN(C)CC4)nc32)cc1
COCCn1c(=O)c(-c2ccccc2)nc2cnc(Nc3cccc(OC)c3)nc21
COCCn1c(=O)c(-c2cccc(C#N)c2)nc2cnc(Oc3ccc(OC)cc3)nc21
COc1ccccc1-c1cncnc1Nc1ccccc1
COc1ccccc1-c1nc(N(C)C)c2ccccc2n1
CCNc1ncc2nc(CCc3ccccc3)c(=O)n(Cc3ccc(F)cc3)c2n1
Cc1nc2cncnc2n(Cc2ccc(F)cc2)c1=O
CN1CCN(c2ncc3nc(-c4cccc(C#N)c4)c(=O)n(CCC#N)c3n2)CC1
COc1ncc2nc(-c3cn(C)c4ccccc34)c(=O)n(C)c2n1
CN(C)c1ncc2nc(-c3ccc(F)cc3)c(=O)n(CCc3ccccc3)c2n1
COc1ccc(CNc2ncncc2-c2cccc(NS(C)(=O)=O)c2)c(OC)c1
CCNc1ncc2nc(-c3ccc(Cl)cc3)c(=O)n(C)c2n1
O=c1c(-c2cccs2)nc2cnc(N3CCNCC3)nc2n1Cc1cccs1
COc1ccccc1-c1nc(NCc2cccnc2)c2ccccc2n1
COCCn1c(=O)c(-c2ccc(OC)cc2)nc2cnc(N3CCOCC3)nc21
COCCn1c(=O)c(C)nc2cnc(Oc3cccc(Cl)c3)nc21
COc1ccc(Oc2ncc3nc(-c4cccc(C#N)c4)c(=O)n(C)c3n2)cc1
COc1ccc(Oc2ncc3nc(-c4ccc(F)cc4)c(=O)n(C4CC4)c3n2)cc1
Cc1noc(C)c1-c1nccc(N(C)C)n1
COc1ccc(-c2nc3cnc(N(C)C)nc3n(-c3ccccc3)c2=O)cc1
CN1CCN(c2ncc3nc(CCc4ccccc4)c(=O)n(C)c3n2)CC1
COCCn1c(=O)c(-c2ccc(Cl)cc2)nc2cnc(N3CCOCC3)nc21
Cc1cnc(CNc2ncncc2-c2ccccc2Cl)cn1
